The nature of the experiment: compounds altering in vitro BBB leakiness – cell-based, FITC-avidin fluorescence, HTS, primary screen (AID 1963498). Further: test concentration not given here. To be noted: brain endothelial barrier, actives lie on both sides.

“And” between values parts separate entries of the source, which are not always exact repeats. Identical values can stand only once. Unmarked numbers belong to inactive results. The source made the active and inactive calls. No stated cut-off is given here; in the data, active means fold change permeability below about 0.7 or above about 1.3; inactive means in between.

For the compound `CC(=O)NBr`, the fold change permeability is 1. The same measure for `C[N+](C)(C)CCOC(=O)CBr`: 1; for `C[N+](C)(C)CC#CCOC(=O)Nc1cccc(Cl)c1`: 0.9; for `C[C@@H]1[C@@H]2Cc3ccc(O)cc3[C@@]1(C)CCN2CC1CC1`: 1.3 (active).

As to `CCc1c(C(=O)C(N)=O)c2c(OCC(=O)O)cccc2n1Cc1ccccc1`, the fold change permeability was 1.1.

In the case of `N#Cc1ccc(N2CCN(C(=O)COc3ccc4[nH]cc(CCN)c4c3)CC2)cc1`, the fold change permeability is 1. The same measure for `CC(C)(O)[C@@H]1C2OC(=O)C1[C@]1(O)C[C@H]3O[C@]34C(=O)O[C@H]2[C@]14C` (stereo partly specified) (tested in a mixture with another compound): 1.1. Consider `NNC(=O)c1ccc(O)cc1`, for which the fold change permeability is 0.8.

Regarding `C[N+](C)(C)CC#CCN1CCCC1=O`, the fold change permeability was 1.

Consider `COC(=O)C1=CCCN(C)C1`, for which the fold change permeability is 1.2. Next, `NCCCP(=O)(O)O`: 1.3 (active); `CCCN(CCC)CCc1ccc(O)c(O)c1`: 0.8; `CCCN(CCC)C1CCc2cccc(O)c2C1` (stereo unspecified): 1. The same measure for `c1ccc2c(c1)OCC(C1=NCCN1)O2` (stereo unspecified): 2.1 (active); for `NCC(O)c1ccc(O)cc1` (stereo unspecified): 0.9; for `N#CC(C#N)=Cc1ccc(O)c(O)c1`: 1.2. The same measure for `Nc1ccc(CCN2CCN(c3cccc(C(F)(F)F)c3)CC2)cc1`: 1.8 (active); for `Cc1c2ccncc2c(C)c2c1[nH]c1ccccc12`: 1.2; for `CN1[C@H]2C[C@H](OC(=O)[C@H](CO)c3ccccc3)C[C@@H]1[C@@H](O)C2`: 0.8.

As to `NCCc1c[nH]c2ccccc12`, the fold change permeability is 1.4 (active). The same measure for `C#CCOC(=O)C1=CCCN(C)C1`: 1; for `CCN1CCN(C(=O)Cc2ccc(Nc3ncc(F)c(Nc4ccc(C(=O)Nc5ccccc5Cl)cc4)n3)cc2)CC1`: 1.1; for `N[C@@H]1C[C@H]1c1ccccc1`: 0.9. Turning to `CCCN(CCC)C1CCc2ccc(O)cc2C1` (stereo unspecified), the fold change permeability was 1.1. Regarding `C[C@@H](N)Cc1cnc[nH]1`, the fold change permeability was 0.9.

Take `CCCCc1ccc(C(=O)O)nc1`: the fold change permeability is 0.8. Next, `NN=C(N)N`: 1.2 and 1. On to `O=C(O)Cc1cnc[nH]1`, for which the fold change permeability is 1.

Take `COc1ccc2[nH]c3c(c2c1)CCNC3`: the fold change permeability is 1. In the case of `O=[N+]([O-])/C=C/c1ccc2c(c1)OCO2`, the fold change permeability was 1.4 (active). The same measure for `COc1ccc(C(=O)N2CCCC2=O)cc1`: 1; for `Fc1ccc(C(OCCN2CCN(CCCc3ccccc3)CC2)c2ccc(F)cc2)cc1`: 1.6 (active); for `CCCN1CCC[C@@H](c2cccc(O)c2)C1`: 1. The same measure for `CC(N)[C@H](O)c1ccc(O)c(O)c1` (stereo partly specified): 1.

As to `NC(=O)CN1CCCC1=O`, the fold change permeability was 1.2. Next, `S=C(NC1CCCCC1)N1CCC(c2cnc[nH]2)CC1`: 1.6 (active).

(Values after PubChem BioAssay.)
